From PubChem BioAssay
Marburg entry inh = Marburg virus entry inhibition | 300,000 tested, 1.8% active | Potency, µM (titrated, usually from 37.8 µM), for inactives: at the top dose activity change, negative = inhibition, most hits filed as inhibitors | Marburg virus pseudotyped entry inhibition, cell reporter; calls by dose curve; tested in HEK293 cells; also: potency is read from the fitted curve at half-maximal effect
FMDV inh = blocks foot and mouth disease virus; 410,000 tested, 1.2% active; Potency, µM (titrated, usually from 57.9 µM), inactives show top-dose activity change, negative = inhibition, usual class: inhibitors; FMDV antiviral cell-based qHTS; calls by dose curve; tested in HEK293T cells; also: read-out not given here; potency is read from the fitted curve at half-maximal effect; nearly all actives have a fitted effect of over 45% in size
HCV inh = inhibitors of hepatitis C virus infection; Huh7.5.1 HCVcc-Cre infection, luciferase reporter, 44 h; Potency, µM (top dose mostly 41.8 µM), for inactives: at the top dose activity change, negative = inhibition, hits mostly inhibitors; 340,000 tested, 3.4% active; AID 651820; active = well fitted inhibition curve with a large enough effect; inconclusive = small, poorly fitted or top-dose-only effect, or another doubt; inactive = no such curve, though single readings can be large or run the other way; also: potency is read from the fitted curve at half-maximal effect
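Reporter virus HCVcc-Cre (~0.5 moi) infects cells exposed to compound; seeding density 1,000 cells/well with 4 h settling beforehand. Luminescence, 15 sec read, taken 44 h post-infection following a 15 min RT substrate incubation.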
Lassa entry inh = inhibitors of Lassa virus binding or cell entry; Lassa virus pseudotype entry inhibition, cell reporter; Potency, µM (top dose mostly 37.9 µM), for the others: at the highest dose activity change, negative = inhibition, usual class: inhibitors; 300,000 tested, 1.2% active; calls by dose curve; tested in HEK293 cells; also: potency is read from the fitted curve at half-maximal effect; nearly all actives have a fitted effect of over 50% in size
HCMV antiviral = inhibitors of human cytomegalovirus | activity change, negative = inhibition, % at 57.5 µM | 410,000 tested, 4.5% active | HFF cells, HCMV-luciferase reporter, 72 h; stronger effect = lower value; in the data active = activity change below about -60%; inconclusive = no clear call, values can overlap the other calls; inactive = above about -39%
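Luciferase read-out from HCMV-luciferase-infected HFFs (MOI 1 PFU/cell) 72 h post infection at 37C; compounds added after 16 h cell attachment; activity normalized between buffer-only basal and Salinomycin (10uM) inhibitor controls.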
An asterisk follows results filed as active; ? = inconclusive; . = no result shown; [ ] = remark or other dose. Hits are enriched below; roughly 7.9% of the tested compounds scored in any of these assays. % is scaled to controls: 0 for no effect and ±100 for the full control effect.

SMILES	Marburg entry inh	FMDV inh	HCV inh	Lassa entry inh	HCMV antiviral
CC(C)CCNC(=O)C(C)N(Cc1ccc(F)cc1)C(=O)c1ccc(CN2CCOCC2)o1 (stereo not given)	-17.6%[46.1 µM]	-6.5%	11.4%	23.5%	8.7
O=C(COc1cc(O)c2c(=O)c3ccccc3oc2c1)OCc1ccccc1	0.5%[46.1 µM]	-4.4%	?	2.8%	-27.7
CN(C)c1ccc(N=Cc2cccn2C)cc1	?	22.0%	?	6.31µM*	?
CC(=O)c1sc(NCc2ccc(C)cc2)nc1C	10µM*	32.7%	-14.9%	?	6.8
c1cncc(-c2nc(NCc3ccco3)c3ccccc3n2)c1	-32.8%	-19.4%	10µM*	14.2%	34.7
CCCOc1ccc(F)cc1-c1cc(C(=O)Nc2ccc(OC)cc2C)[nH]n1	.	-18.5%	.	.	-25.8
O=C(C1CCCN(c2ncnc3c2nc2n3CCCCC2)C1)N1CCN(c2cccc(Cl)c2)CC1 (stereo not given)	.	?	?	.	-28.9
O=C(NCCc1c[nH]c2ccccc12)c1cc2sccc2n1Cc1ccccc1	-11.8%	?	5.01µM*	?	-25.1
COc1ccc(-n2c(/C=C/c3cccc4ccccc34)nc3ccccc3c2=O)cc1Cl	.	?	.	1.8%[46.1 µM]	-28.4
Cc1ccc(NC(=O)c2ccc(S(=O)(=O)N(C)c3ccccc3)cc2)cc1S(=O)(=O)N1CCOCC1	.	12.6µM*	?	.	0.0
CCN1Cc2c(/C=C/c3ccccc3)nc3ccc(OC)cc3c2N(c2cccc(Cl)c2)C1	.	39.8µM*	17.8µM*	.	-101.8*
CC(C)(C)n1nnnc1C(CCc1ccccc1)N1CCC(n2c(=O)[nH]c3ccccc32)CC1 (stereo not given)	.	31.6µM*	.	.	-99.1*
COc1cc(/C=N/Nc2ccc(Cl)c(C(=O)O)c2)ccc1OCC(=O)N1C(C)CCCC1C (stereo not given)	?	17.2%	6.8%	11.0%	.
COC(CNC(=O)c1ccc2c(c1)ncn2-c1cccc(F)c1)OC	6.5%	-5.6%	14.8%	-10.7%	-73.1*
NC(=O)COC(=O)c1cc(=O)[nH]c2ccccc12	.	14.5%	10µM*	.	-33.8
CN(C)S(=O)(=O)n1cc(/C=C(\NC(=O)c2ccccc2F)C(=O)N2CCCCC2)c2ccccc21	.	-8.8%	.	.	-97.1*
C[C@]12C(=O)N(c3cccc(F)c3)C(=O)N1[C@@H]1c3ccccc3OC[C@@H]1[C@H]2c1ccccc1	.	-5.8%	?	.	-85.6*
Cc1ccc(NC(=O)CSc2ncnc3ccccc23)cc1S(=O)(=O)N1CCCCCC1	?	8.91µM*	?	-0.3%	25.8
CN(Cc1ccccc1)c1nc2c(S(=O)(=O)c3ccccc3)nnn2c2ccsc12	.	-2.4%	.	29.8%[46.1 µM]	4.5
COC(=O)C(C)Oc1ccc(-c2nccc(-c3ccccn3)n2)cc1 (stereo not given)	?	14.6%	-9.0%	13.8%[46.1 µM]	25.3
CC(C(=O)NCCc1ccc(Cl)cc1)n1c(=O)c2cccn2c2cccnc21 (stereo not given)	.	-27.3%	11.2µM*	.	0.0
CCOC(=O)C1CCCN(C(=O)Cn2ncc3c(C)n(Cc4ccccc4F)c(C)c3c2=O)C1 (stereo not given)	-0.6%[46.1 µM]	?	.	-2.1%[46.1 µM]	-5.3
CCCCNC(=O)c1ccc(NS(=O)(=O)c2ccc3[nH]c(=O)[nH]c3c2)cc1	11.5%	-7.9%	16.1%	18.7%	31.5
CC(C)CCn1c(N2CCN(Cc3ccccc3)CC2)nc2c1c(=O)[nH]c(=O)n2C	8.0%	.	0.1%	.	.
COc1ccc(C(=O)Nc2cc(C(=O)NCCc3ccccc3)ccc2Cl)cc1	-16.4%	.	8.91µM*	-5.9%	25.7
SMILES	Marburg entry inh	FMDV inh	HCV inh	Lassa entry inh	HCMV antiviral
COCCN(Cc1cc2cc3c(cc2nc1Cl)OCO3)C(=O)c1ccc(C)cc1	.	?	?	.	-69.5*
Cn1nnc2cc(NC(=O)Nc3ccccc3F)ccc21	.	1.5%	.	.	39.7
CCOCCCNC(=S)NCCCNc1nc2c(C)cc(C)cc2cc1C#N	.	22.2%	12.7%	.	-32.0
O=c1[nH]c2ccccc2n1C1CCN(C(c2cc3ccccc3o2)c2nnnn2-c2ccc3c(c2)OCCO3)CC1 (stereo not given)	.	35.5µM*	.	.	-99.0*
Cc1ccc(OCC(=O)Nc2cccc(S(=O)(=O)N3CCCCC3)c2)c([N+](=O)[O-])n1	?	-23.0%	?	-0.6%	-11.9
Cc1noc(C)c1-c1ccc(C(=O)Nc2cccc(C(F)(F)F)c2)c2occc12	.	6.1%	.	.	29.6
Cc1cc(-c2ccc(C(C)C)c(S(=O)(=O)N3CCOc4ccccc43)c2)on1	3.16µM*	?	?	?	-64.3*
O=C(Nc1cc(Sc2ccccn2)cc([N+](=O)[O-])c1)c1cccc(Cl)c1	?	25.1µM*	8.91µM*	-9.4%	?
CN(C)CCCN(C(=O)CCc1ccccc1)c1nc2ccc(F)cc2s1	-28.9%	-14.6%	?	-18.2%	-11.9
CC(=O)N1CCc2cc(S(=O)(=O)NCCC(=O)NCCc3ccc(C)cc3)ccc21	?	?	10µM*	?	-15.3
C[C@H]1CN([C@@H](C)CO)C(=O)c2cc(Br)cnc2O[C@H]1CN(C)S(=O)(=O)c1ccccc1F	.	22.9%	.	.	-4.1
Cc1ccc(Nc2nc(N)nc(CN3CCN(Cc4ccc5c(c4)OCO5)CC3)n2)cc1C	?	-21.5%	?	-15.4%	?
COC(=O)N(Cc1ccccc1NC(=O)OC(C)(C)C)C(C(=O)NC1CCCC1)C(=O)c1c(C)cc(C)cc1C (stereo not given)	.	.	.	.	-36.6
CCN(CC)S(=O)(=O)c1ccc(NC(=O)NCc2noc3ccc(C)cc23)cc1	.	?	.	?	-39.5
CN(Cc1ccco1)Cc1ccc(O)c2ncccc12	.	2.2%	.	.	.
CC(Sc1ccccc1)C(=O)Nc1ccc(S(=O)(=O)N2CCOCC2)cc1 (stereo not given)	7.9%	5.2%	0.6%	-10.6%	-64.0*
Cc1nc2c(-c3ccccc3)c(C)[nH]n2c(=O)c1Cc1ccccc1	?	-23.9%	10µM*	-25.7%	-37.3
C#CCN(C[C@H]1[C@H](OC(=O)Nc2c(C)noc2C)[C@H](OC(=O)Nc2c(C)noc2C)C[C@@H](C(=O)OC)[C@H]1C(=O)OC)S(=O)(=O)c1ccc(C)cc1	.	31.6µM*	.	.	-1.6
CC(OC(=O)c1ccc(S(C)(=O)=O)c([N+](=O)[O-])c1)C(=O)NC1C2CC3CC(C2)CC1C3 (stereo not given)	.	31.6µM*	.	.	-97.1*
Cc1cnc(C)c(-c2cc(F)cc3c2OC(CNC(=O)Cc2ccccc2C)C3)n1 (stereo not given)	.	-7.5%	.	.	.
C/C(CC(=O)Nc1ccc(Cl)c(C(F)(F)F)c1)=N\NC(=O)c1cc2ccccc2cc1O	?	?	-24.8%	?	-24.8
CC12CCC(C/C1=N\OC(=O)c1ccc(F)cc1)C2(C)C (stereo not given)	0.5%	-2.5%	15.1%	1.0%	-6.2
OC(COc1ccc(Cl)cc1)CN1CCC(Cc2ccccc2)CC1 (stereo not given)	.	-20.4%	?	.	0.7
